Results taken from the supplement of paper PMC8975748.
Structures can show the parent of a compound that is named as a salt. ± gives the standard deviation of the averaged measurements.

Tests used:
[1] = test system: Saccharomyces cerevisiae BY4741 SeMeCo community; experiment: mean cell size (pixel area) (pixels); higher = larger cells; details: 10 µM; 24 h; SM minimal medium
Summary of the method: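 Harmony analysis of automated confocal images of paraformaldehyde-fixed yeast gave the mean cell pixel area per well. The yeast was a Saccharomyces cerevisiae BY4741 community carrying four plasmids, each with a fluorescent marker and each complementing one auxotrophy, incubated for 24 h in SM medium containing drug at a final 10 µM in 384-well plates. Results are averaged over 3 replicates. Same SeMeCo high-content imaging drug screen: Selleck FDA-approved drugs at 10 µM, 24 h in SM medium, 384-well plates, 3 replicates.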

[2] = test system: Saccharomyces cerevisiae BY4741 SeMeCo community; experiment: z-score of prototroph abundance vs DMSO median; higher = larger share of this subpopulation than in DMSO controls; details: 10 µM; 24 h; SM minimal medium; subpopulation (auxotrophy): Prototroph
Summary of the method: (§1)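 Automated confocal microscopy of paraformaldehyde-fixed cells was used to follow a Saccharomyces cerevisiae BY4741 community carrying four plasmids, each restoring one auxotrophy and encoding a distinct fluorescent protein. The community was pre-grown overnight to OD600 1.0, diluted to 0.3, and added at 70 µl to 384-well plates acoustically predosed with library drugs (10 µM final) for 24 h of growth in minimal SM medium. Single-auxotroph fluorescent strains set thresholds and autofluorescence correction, and each subpopulation's abundance was scored as a z-score against the vehicle-well median.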

[3] = test system: Saccharomyces cerevisiae BY4741 SeMeCo community; experiment: z-score of subpopulation abundance vs DMSO median, subpopulation auxotrophic for M; higher = larger share of this subpopulation than in DMSO controls; details: 10 µM; 24 h; SM minimal medium; subpopulation (auxotrophy): M
Summary of the method: as §1

[4] = test system: Saccharomyces cerevisiae BY4741 SeMeCo community; experiment: z-score of subpopulation abundance vs DMSO median, subpopulation auxotrophic for L; higher = larger share of this subpopulation than in DMSO controls; details: 10 µM; 24 h; SM minimal medium; subpopulation (auxotrophy): L
Summary of the method: as §1

[5] = test system: Saccharomyces cerevisiae BY4741 SeMeCo community; experiment: z-score of subpopulation abundance vs DMSO median, subpopulation auxotrophic for U; higher = larger share of this subpopulation than in DMSO controls; details: 10 µM; 24 h; SM minimal medium; subpopulation (auxotrophy): U
Summary of the method: as §1

[6] = test system: Saccharomyces cerevisiae BY4741 SeMeCo community; experiment: z-score of subpopulation abundance vs DMSO median, subpopulation auxotrophic for H; higher = larger share of this subpopulation than in DMSO controls; details: 10 µM; 24 h; SM minimal medium; subpopulation (auxotrophy): H
Summary of the method: as §1

[7] = test system: Saccharomyces cerevisiae BY4741 SeMeCo community; experiment: z-score of subpopulation abundance vs DMSO median, subpopulation auxotrophic for LU; higher = larger share of this subpopulation than in DMSO controls; details: 10 µM; 24 h; SM minimal medium; subpopulation (auxotrophy): LU
Summary of the method: as §1

[8] = test system: Saccharomyces cerevisiae BY4741 SeMeCo community; experiment: z-score of subpopulation abundance vs DMSO median, subpopulation auxotrophic for LM; higher = larger share of this subpopulation than in DMSO controls; details: 10 µM; 24 h; SM minimal medium; subpopulation (auxotrophy): LM
Summary of the method: as §1

[9] = test system: Saccharomyces cerevisiae BY4741 SeMeCo community; experiment: z-score of subpopulation abundance vs DMSO median, subpopulation auxotrophic for HM; higher = larger share of this subpopulation than in DMSO controls; details: 10 µM; 24 h; SM minimal medium; subpopulation (auxotrophy): HM
Summary of the method: as §1

[10] = test system: Saccharomyces cerevisiae BY4741 SeMeCo community; experiment: z-score of subpopulation abundance vs DMSO median, subpopulation auxotrophic for HU; higher = larger share of this subpopulation than in DMSO controls; details: 10 µM; 24 h; SM minimal medium; subpopulation (auxotrophy): HU
Summary of the method: as §1

[11] = test system: Saccharomyces cerevisiae BY4741 SeMeCo community; experiment: z-score of subpopulation abundance vs DMSO median, subpopulation auxotrophic for UM; higher = larger share of this subpopulation than in DMSO controls; details: 10 µM; 24 h; SM minimal medium; subpopulation (auxotrophy): UM
Summary of the method: as §1

[12] = test system: Saccharomyces cerevisiae BY4741 SeMeCo community; experiment: z-score of subpopulation abundance vs DMSO median, subpopulation auxotrophic for HL; higher = larger share of this subpopulation than in DMSO controls; details: 10 µM; 24 h; SM minimal medium; subpopulation (auxotrophy): HL
Summary of the method: as §1

[13] = test system: Saccharomyces cerevisiae BY4741 SeMeCo community; experiment: z-score of subpopulation abundance vs DMSO median, subpopulation auxotrophic for HLU; higher = larger share of this subpopulation than in DMSO controls; details: 10 µM; 24 h; SM minimal medium; subpopulation (auxotrophy): HLU
Summary of the method: as §1

[14] = test system: Saccharomyces cerevisiae BY4741 SeMeCo community; experiment: z-score of subpopulation abundance vs DMSO median, subpopulation auxotrophic for HLM; higher = larger share of this subpopulation than in DMSO controls; details: 10 µM; 24 h; SM minimal medium; subpopulation (auxotrophy): HLM
Summary of the method: as §1

[15] = test system: Saccharomyces cerevisiae BY4741 SeMeCo community; experiment: z-score of subpopulation abundance vs DMSO median, subpopulation auxotrophic for HUM; higher = larger share of this subpopulation than in DMSO controls; details: 10 µM; 24 h; SM minimal medium; subpopulation (auxotrophy): HUM
Summary of the method: as §1

[16] = test system: Saccharomyces cerevisiae BY4741 SeMeCo community; experiment: z-score of subpopulation abundance vs DMSO median, subpopulation auxotrophic for LUM; higher = larger share of this subpopulation than in DMSO controls; details: 10 µM; 24 h; SM minimal medium; subpopulation (auxotrophy): LUM
Summary of the method: as §1

[17] = test system: Saccharomyces cerevisiae BY4741 SeMeCo community; experiment: z-score of subpopulation abundance vs DMSO median, subpopulation auxotrophic for HLUM; higher = larger share of this subpopulation than in DMSO controls; details: 10 µM; 24 h; SM minimal medium; subpopulation (auxotrophy): HLUM
Summary of the method: as §1

SMILES	mean cell size [1]	z-score of prototroph abundance [2]	z-score of subpopulation abundance [3]	z-score of subpopulation abundance [4]	z-score of subpopulation abundance [5]	z-score of subpopulation abundance [6]	z-score of subpopulation abundance [7]	z-score of subpopulation abundance [8]	z-score of subpopulation abundance [9]	z-score of subpopulation abundance [10]	z-score of subpopulation abundance [11]	z-score of subpopulation abundance [12]	z-score of subpopulation abundance [13]	z-score of subpopulation abundance [14]	z-score of subpopulation abundance [15]	z-score of subpopulation abundance [16]	z-score of subpopulation abundance [17]
C[C@@H]1[C@H](O)[C@@H](C)/C=C/C=C/C=C/C=C/C=C/C=C/C=C/[C@H](O[C@@H]2O[C@H](C)[C@@H](O)[C@H](N)[C@@H]2O)C[C@@H]2O[C@](O)(C[C@@H](O)C[C@@H](O)[C@H](O)CC[C@@H](O)C[C@@H](O)CC(=O)O[C@H]1C)C[C@H](O)[C@H]2C(=O)O [Amphotericin B]	9.69 ± 0.22	-19.9	-8.72	-2.03	-0.38	-5.04	24.4	-0.85	0.42	10.5	29.4	8.48	31.3	12.6	75.7	–	–
CNCCC(Oc1ccc(C(F)(F)F)cc1)c1ccccc1 (stereo unspecified) [Fluoxetine HCl]	12.4 ± 0.14	0.06	0.18	-0.14	0	-0.47	0.51	0	–	-0.26	0.29	-0.68	0.27	-0.31	-0.15	0.21	0.65
Fc1ccc(C(c2ccc(F)cc2)N2CCN(C/C=C/c3ccccc3)CC2)cc1 [Flunarizine 2HCl]	12.38 ± 0.06	-1.16	-0.21	2.04	-0.07	0.98	0.52	1.5	–	0.97	-0.39	0.64	0.59	1.25	0.51	–	1.3
CCCCCCCCc1ccc(CCC(N)(CO)CO)cc1 [Fingolimod]	12.1 ± 0.37	2.04	-1.67	-1.22	–	–	-0.72	-1.42	-1.86	-0.71	-1.44	-1.71	-1.65	-1.02	-1.31	-1.47	–
CCN1CCCC1CNC(=O)c1cc(S(=O)(=O)CC)c(N)cc1OC (stereo unspecified) [Amisulpride]	12.4 ± 0.13	0.14	0.12	-0.08	–	0.19	0.33	-0.1	-1.17	–	0.04	-0.73	-0.63	-0.87	-0.03	–	–
C[C@@H]1O[C@@H]1P(=O)(O)O [Fosfomycin Disodium]	12 ± 0.14	0.42	-0.48	0.72	-0.22	0.63	0.6	-0.25	–	0.04	-0.18	0.86	0.52	-0.12	-0.19	–	-0.05
C=C[C@]1(C)C[C@@H](OC(=O)CS[C@@H]2C[C@H]3CC[C@@H](C2)N3C)[C@]2(C)[C@H](C)CC[C@]3(CCC(=O)[C@H]32)[C@@H](C)[C@@H]1O [Retapamulin]	12.42 ± 0.093	-0.09	-0.9	-0.16	–	-0.84	1.21	0.32	-0.99	0.72	0.21	-0.57	0.45	-0.52	0.06	0.62	–
Cc1cc(/C=C/c2ccc3cc(N(C)C)ccc3[n+]2C)c(C)n1-c1ccccc1 [pyrvinium]	12.38 ± 0.085	0.55	0.61	-1.29	0.84	-3.04	0.05	-0.19	-0.29	–	–	-1.44	-0.46	-0.3	-0.73	-0.14	–
CN1CCN(c2cc3c(cc2F)c(=O)c(C(=O)O)cn3-c2ccc(F)cc2)CC1 [Difloxacin hydrochloride]	12.1 ± 0.29	0.85	0.06	-0.28	-0.57	-2.54	-0.13	-0.31	-0.76	–	-0.52	-1.38	-0.55	-0.2	-0.72	-0.26	–
CCc1nc(N)nc(N)c1-c1ccc(Cl)cc1 [Pyrimethamine]	12.3 ± 0.38	–	-0.13	-0.63	-0.01	-0.47	-0.16	0.19	–	-0.29	-0.1	-0.25	0	-0.3	0.42	0.49	-0.2
CC[C@H](Nc1ncnc2[nH]cnc12)c1nc2cccc(F)c2c(=O)n1-c1ccccc1 [Idelalisib (CAL-101, GS-1101)]	12.58 ± 0.07	-0.14	-0.54	-0.49	–	0.31	0.5	-0.23	-0.64	–	0.34	-1.05	-0.35	0.08	-0.4	0.11	–
CCCCOC(=O)c1ccc(O)cc1 [Butylparaben]	12.3 ± 0.29	1.77	-0.57	-0.62	-0.7	-1.64	-1.79	-0.49	-1.19	-1.93	-1.24	-0.99	-1.3	-0.41	-1.38	–	–
CCNC(=O)[C@@H]1CCCN1C(=O)[C@H](CCCNC(=N)N)NC(=O)[C@H](CC(C)C)NC(=O)[C@@H](CC(C)C)NC(=O)[C@H](Cc1ccc(O)cc1)NC(=O)[C@H](CO)NC(=O)[C@H](Cc1c[nH]c2ccccc12)NC(=O)[C@H](Cc1c[nH]cn1)NC(=O)[C@@H]1CCC(=O)N1 [Leuprolide Acetate]	12.5 ± 0.15	-0.62	0.38	0.44	–	0.67	-0.03	0.63	–	1.03	0.23	0.14	0.54	0.28	0.45	0.35	0.75
Nc1ccc(C(=O)O)c(O)c1 [4-Aminosalicylic acid]	12 ± 0.19	2.23	1.33	0.78	-3.36	-0.01	-3.37	0.62	–	-3.39	-2.19	–	-0.27	-0.9	-1.3	-1.15	-0.18
